High-throughput results deposited in PubChem by The Scripps Research Institute Molecular Screening Center.
ASK1 primary = inhibitors of human ASK1 kinase | Q99683 | AlphaScreen MKK6 phosphorylation by ASK1, luminescence | inhibition, % at 7.44 µM | 0.99% of 22,000 active | AID 1159602; in the data active means inhibition above about 35%;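 further: 0% = median of compound wells and 100% = no enzyme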
ULK1 primary = human ULK1 kinase inhibition, primary screen | AlphaScreen Atg13 phosphorylation by ULK1, luminescence | 1.9% of 30,000 active | O75385 | AID 1259251 | inhibition, % at 5.96 µM; in the data active means inhibition above about 43%;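 further: 0% = median of compound wells and 100% = no enzyme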
* = called active by the depositor; . = no result shown. Rows were chosen to be rich in hits. Some 2.4% of all compounds tested hit in one or more screens of this group.

SMILES	ASK1 primary	ULK1 primary
Oc1cc(Cl)ccc1Oc1ccc(Cl)cc1Cl	.	44*
N#CC(CCN1CCC(C(=O)O)(c2ccccc2)CC1)(c1ccccc1)c1ccccc1	.	-4
NCCc1cc(O)c(O)cc1O	.	91*
CCCCC1(CC)C(=O)NC(=O)NC1=O	.	2
CCCCCCC(=O)O[C@H]1CC[C@H]2[C@@H]3CCC4=CC(=O)CC[C@]4(C)[C@H]3CC[C@]12C	.	1
NC1CCCC1c1ccccc1 (stereo unspecified)	.	-6
O=C(Nc1ccc2[nH]ncc2c1)C1CN(Cc2ccccc2)CC1c1ccccc1Cl (stereo unspecified) (tested in a mixture with another compound)	10	-22
O=C(NC(Oc1ccccc1)C(Cl)(Cl)Cl)c1ccco1 (stereo unspecified)	.	-2
